Compounds with a hit are over-represented: about 1.9% of the library has one in this group of screens.
PrP UTR inh = inhibition of PrP 5' UTR reporter expression; AID 488862; inhibition, % (concentration not given with the values); cell-based PrP 5' UTR mRNA reporter, plate reader; 340,000 compounds, 0.35% hits; in the data active = inhibition above about 52%; also: 0 = median of the neutral control wells
PrPC surface inh = reduces human prion protein on the cell surface; P04156; cell surface PrPC, TR-FRET read-out; inhibition, % at 13.8 µM; 370,000 compounds, 0.43% hits; in the data active = inhibition above about 24%; also: 0% = median of the test wells and 100% = reference compound wells
PfHsp40 yeast = compounds rescuing yeast from Plasmodium falciparum HSP40 toxicity; S. cerevisiae expressing PfHsp40, growth rescue, ATP luminescence; 340,000 compounds, 0.68% hits; AID 504582; growth rescue, % at 12.5 µM; in the data active = growth rescue above about 28%, passing the limit was not always enough;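 also: yeast W303a lacking pdr1 and pdr3 grown in galactose medium; growth measured after three days at 30 °C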
BJeLR viability = BJeLR cell viability loss | 300,000 compounds, 0.17% hits | AID 1554 | BJeLR (HRASV12) viability, CellTiter-Glo ATP luminescence, 48 h | inhibition, % (test concentration not listed); in the data active = inhibition above about 50%
PriA SSB inh = K. pneumoniae PriA-SSBct interaction inhibition; inhibition, % at 33 µM; AlphaScreen SSBct-PriA binding, biotinylated peptide; 430,000 compounds, 0.6% hits; in the data active = inhibition mostly above about 37%, no sharp cut-off; inactive = mostly below about 20%;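 also: plate controls were negative control peptide for no effect and reference peptide for full effect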
RecA splice inh = inhibitors of M. tuberculosis RecA intein splicing | P9WHJ3 | cell-free RecA intein splicing, fluorescence | inhibition, % (no concentration beside the values) | 290,000 compounds, 0.75% hits; in the data active = inhibition above about 30%;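 also: 0% = vehicle wells and 100% = reference inhibitor control wells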
GFP chromophore = counter-screen GFP chromophore formation inhibition; 2,100 compounds, 83% hits; shares compounds with RecA splice inh; cell-free GFP chromophore formation, fluorescence; EC50, µM; call rule not given here
Starred values were filed as active, the others as inactive; x = no result given.

SMILES	PrP UTR inh	PrPC surface inh	PfHsp40 yeast	BJeLR viability	PriA SSB inh	RecA splice inh	GFP chromophore
CCC(C)(C)C1CCc2sc3ncnc(N=Nc4c(O)[nH]c5ccccc45)c3c2C1 (stereo unspecified)	x	x	x	x	-3	x	x
CC(C(=O)NN)c1ccc([N+](=O)[O-])cc1 (stereo unspecified)	4	-13	-1	-7	11	x	x
O=C(Nc1nnc(C2=COCCO2)o1)c1ccc(S(=O)(=O)N2CCCc3ccccc32)cc1	x	x	x	x	-1	x	x
O=C(NC(=NO)c1ccccc1)Nc1ccc(Cl)cc1	x	x	x	x	-6	x	x
O=C(Oc1ccccc1)Oc1ccc(N(C(=O)Oc2ccccc2)S(=O)(=O)c2cccc([N+](=O)[O-])c2)cc1	x	x	x	x	0	x	x
CC(=O)Nc1ccc(-c2nn[nH]n2)cc1	-2	2	0	-2	-4	-1	x
CCCc1cc(=O)[nH]c(-n2nc(C)cc2C)n1	x	x	x	x	12	x	x
O=c1[nH]cc(O)c(=O)[nH]1	-17	-1	2	-9	-2	89*	15*
COc1ccccc1OCCCCn1c([C@H](C)O)nc2ccccc21	x	x	x	x	-3	x	x
COc1ccc(-c2cc(=O)n(-c3ccc([N+](=O)[O-])cc3)[nH]2)cc1	-7	-1	-1	-9	7	90*	5.4*
N#Cc1c(N2CCCC2)nc(N)c2c(N)nc(N3CCCC3)cc12	-57	-13	0	11	17	58*	0.24*
N#Cc1ccc(-c2ccc(C3Nc4ccccc4C(=O)N3O)o2)cc1 (stereo unspecified)	0	2	12	x	2	x	x
CCOC(=O)c1ccc(-n2[nH]c(-c3ccccc3)cc2=O)cc1	-23	3	0	-6	-10	67*	3.3*
O=C(NC1C(=O)NNC1c1ccccc1)c1ccc(F)cc1 (stereo unspecified)	-10	-4	-1	12	-7	x	x
Cc1ccc(CN=Cc2[nH]c3ccc(Br)c(Cl)c3c2O)cc1	-33	-28	1	-1	-3	75*	4.8*
CC(C)(Oc1ccc(Cl)cc1)C(=O)Nc1ccccc1Cc1nc(-c2ccncc2)no1	x	x	x	x	-4	x	x
COc1ccc(-c2noc(CSc3nc(-c4ccccc4)cc(=O)[nH]3)n2)c(OC)c1	x	x	x	x	1	x	x
Clc1cccc(-c2ccc(CNCc3ccccn3)o2)c1	-14	-1	-2	-2	33	9	x
COC(=O)CC1(c2cccc3ccccc23)C(=O)c2ccccc2C1=O	-14	-1	0	8	12	42*	6.6*
COc1ccc(C(=O)c2c(C(F)(F)F)oc3c2C(=O)c2ccccc2C3=O)cc1OC	-1	-2	60*	2	49	67*	11*
Cc1[nH]nc2c1C1(CCN(C(=O)c3ccccc3)CC1)C(C#N)=C(N)O2	-4	-5	0	-3	-18	79*	13*
O=C1C(Cl)=C(NS(=O)(=O)c2ccc([N+](=O)[O-])cc2)C(=O)c2ccccc21	-62	-42	0	-2	16	73*	3.6*
COc1ccc(C(c2c(C)[nH][nH]c2=O)c2c(C)[nH][nH]c2=O)cc1Br	-6	-3	-1	-11	-1	98*	0.59*
Clc1cccc(-c2ccccn2)n1	x	x	x	x	14	x	x
O=C(O)CC(CC(=O)Nc1ccc(-n2ccc(C(F)(F)F)n2)cc1)c1ccccc1 (stereo unspecified)	-2	6	-1	-5	-8	-1	x
SMILES	PrP UTR inh	PrPC surface inh	PfHsp40 yeast	BJeLR viability	PriA SSB inh	RecA splice inh	GFP chromophore
C=CCn1c(N)c(C(=O)Nc2cccc(C)c2)c2nc3ccccc3nc21	-3	7	5	1	-46	34*	24*
O=C(Cn1c(=O)oc2ccccc21)N1CC(c2nc(-c3cnccn3)no2)C1	x	x	x	x	-10	x	x
CCc1ccc(-c2noc(CN3C(=O)C(C)Oc4ccccc43)n2)cc1 (stereo unspecified)	x	x	x	x	-35	x	x
O=[N+]([O-])c1ccc(Oc2ccc(F)cc2)c2ccncc12	12	-35	-1	1	-13	67*	32*
O=C(COC(=O)c1ccc(N2CCOCC2)c([N+](=O)[O-])c1)Nc1ccc2c(c1)OCO2	-59	-10	-1	-12	-9	-5	x
Cn1c(-[n+]2c(-c3ccccc3)cc(-c3ccccc3)cc2-c2ccccc2)nc2c([N+](=O)[O-])cccc21	-21	-19	1	3	22	33*	30*
Cc1ccc(C(c2c(C)[nH][nH]c2=O)c2c(C)[nH][nH]c2=O)cc1	4	5	-1	3	7	98*	0.54*
COc1ccc(-c2nnc3ccc(SCC(=O)Nc4nccs4)nn23)cc1OC	-5	-6	2	-16	-4	0	x
NS(=O)(=O)c1ccc(C(=O)Nc2cnc(N3CCN(c4ccccn4)CC3)nc2)cc1	x	x	x	x	-4	x	x
N=C1NC(=O)C(CC(N)=O)S1 (stereo unspecified)	x	x	x	x	-23	x	x
CC(=O)Nc1cccc(NC(=O)CSc2nc(C3CC3)nc3ccccc23)c1	-12	18	0	6	-2	2	x
Cc1[nH]nc2c1C(c1ccc(OC(=O)c3ccco3)cc1)C(C#N)=C(N)O2 (stereo unspecified)	4	5	0	2	-13	74*	33*
COc1ccc2c(=O)c(Oc3ccc(C(=O)Nc4cc(C)ccc4OC)cc3)coc2c1	x	x	x	x	13	x	x
Cc1cccc(NC(=O)CSc2cccc3cccnc23)c1	-3	11	1	0	49*	-3	x
Cc1onc(-c2ccccc2)c1C(=O)n1nnc2ccccc21	-15	2	0	-2	-11	31*	35*
Cc1[nH]nc2c1C1(CCC(c3ccccc3)CC1)C(C#N)=C(N)O2 (stereo unspecified)	-9	1	-2	-8	9	77*	25*
Cc1c(C(=O)NN)nn(-c2ccc(Cl)cc2)c(=O)c1C#N	-38	-52	1	x	-5	43*	31*
CSc1ccc(NC(=O)Cc2ccc(Cl)cc2)nn1	x	x	x	x	-1	x	x
C=COC(=O)CSc1nc(-c2cccs2)ccc1C#N	-109	6	0	x	-4	x	x
COc1ccccc1S(=O)(=O)NC1CCC(Oc2cnccn2)CC1 (stereo unspecified)	x	x	x	x	0	x	x
O=C(c1cc2cc([N+](=O)[O-])ccc2oc1=O)N1CCc2ccccc2C1	x	x	x	x	-4	x	x
Cc1cc(C)n(CCNS(=O)(=O)C2CCCCC2)n1	x	x	x	x	0	x	x
Cc1cccc(NC(=S)N=Nc2c(O)n(C)c3ccc(S(=O)(=O)N4CCOCC4)cc23)c1	22	-4	0	7	2	3	x
COc1cc(NS(=O)(=O)c2ccc(NC(=O)c3cc(=O)c4ccccc4o3)cc2)nc(OC)n1	x	x	x	x	-5	x	x
C/C(CC(=O)Nc1cc(C)ccn1)=N\NC(=O)COc1cccc(C)c1	x	x	x	8	x	94*	7*
COc1ccccc1OCC(=O)Nc1ccc2c(c1)N(C(=O)C(C)(C)C)CC2	x	x	x	x	13	x	x
COc1ccc(CNc2ccc3cn[nH]c3c2)c(OC)c1OC	-35	-6	-1	8	46	46*	1.2*
Cc1ccc(N(C(=O)CCl)C(C(=O)NC2CCCCC2)c2cccnc2)cc1C (stereo unspecified)	x	2	x	101*	-4	72*	2.6*

Bioassay records as filed in PubChem.
